Assay results as given in ChEMBL document CHEMBL1857833, “Screening and optimization of specific chemical series against human African Trypanosomiasis (HAT)”.
“And” between values parts separate entries of the source, which are not always exact repeats. Equal values may be shown once. In all, about 4,400 compounds went through this assay and about 390 (8.9%) showed an effect of 50% or more. Shown is part of a subset that was picked to be rich in strong results.

Test system: Trypanosoma brucei
Assay: DNDI: Inhibition of Human African Trypanosomiasis, SBRI 427, in vitro at 2 ug.mL-1
Type: functional

Structure (SMILES) | % inhibition
O/N=C(\NCc1cc(F)ccc1F)c1ccc(Oc2ccc3ccccc3c2)nc1 | 31%
N/C(=N\O)c1ccc(Oc2ccc3ccccc3c2)nc1 | 12%
CCOC(=O)c1cn(Cc2coc(-c3ccc(OCC)cc3)n2)nc1C(F)(F)F | -15%
Cc1cc(Oc2ccc(/C(=N/O)n3ccnc3)cn2)cc(C(C)C)c1 | 1%
Cc1cn(Cc2coc(-c3ccc(C(C)(C)C)cc3)n2)c(C)n1 | 58%
CCCN/C(=N\O)c1cccnc1Oc1ccccc1OCc1ccccc1 | -7%
CC(C)(C)CN/C(=N\O)c1ccnc(Oc2cc(Cl)ccc2Cl)c1 | 56%
C=COCCCNCc1coc(-c2ccc(C(C)(C)C)cc2)n1 | 53%
O/N=C(\NCc1ccccc1)c1cccnc1Oc1ccc(-n2cncn2)cc1 | 21%
CCOc1ccccc1-c1nc(CN(C)c2ccc(C)cc2)co1 | -15%
CCCCC(CC)CNCc1coc(-c2ccc(Br)cc2)n1 (configuration not stated) | -12%
CCOc1ccc(Oc2cc(/C(=N/O)NC3CC(C)CC(C)(C)C3)ccn2)cc1 (configuration not stated) | 29%
CSc1ccc(Oc2nc(C)ccc2/C(=N/O)NC(C)C)cc1 | -8%
CC1CCN(/C(=N\O)c2ccnc(Oc3ccc(F)c(F)c3)c2)CC1 | 41%
CC(C)COc1ncccc1/C(=N/O)NC1CCc2ccccc21 (configuration not stated) | -11%
Cc1ccc(/C(=N/O)NC2CCc3ccccc32)c(Oc2ccc(F)c(F)c2)n1 (configuration not stated) | 20%
Cc1ccc(-c2nc(CNC(C)C3CCCCC3)co2)cc1 (configuration not stated) | 25%
Cc1ccc(/C(=N/O)NCc2cccnc2)c(Oc2c(F)c(F)cc(F)c2F)n1 | 35%
CCOc1ccc(-c2nc(Cn3ccnc3C(C)C)co2)cc1 | 10%
COc1ccc(CCN(C)Cc2coc(-c3ccc(C(F)(F)F)cc3)n2)cc1OC | 7%
c1ccc(CN2CCN(Cc3coc(-c4cccc5ccccc45)n3)CC2)cc1 | 18%
Fc1ccc(-c2nc(CNCC(c3ccccc3)c3ccccc3)co2)cc1 | -33%
CN(Cc1coc(-c2cccc3ccccc23)n1)C(C)(C)C | 7%
COc1ccc(Oc2ncccc2/C(=N/O)NC2CCC2)cc1 | 98%
CN(Cc1coc(-c2ccccc2Cl)n1)C1CCN(Cc2ccccc2)C1 (configuration not stated) | -15%
CC(C)c1ccc(Oc2ncccc2/C(=N/O)N(C)Cc2ccco2)cc1 | 75%

Structure (SMILES) | % inhibition
c1ccc(-c2cn(Cc3coc(-c4cccc5ccccc45)n3)cn2)cc1 | -1%
Cc1ccc(-c2nc(CNC[C@@H]3CC[C@H]4C[C@@H]3C4(C)C)co2)cc1 | 99%
CC(C)COc1ncccc1/C(=N/O)NCc1ccccc1 | 37%
O/N=C(/c1ccc(Oc2ccc(Cl)cc2)nc1)N1CCCCCC1 | -7%
Cc1ccc(Oc2ncccc2/C(=N/O)N2CCCC2)c2c1CCC2 | -1%
NCCc1cn(Cc2coc(-c3cccs3)n2)c2ccccc12 | -15%
Cc1ccc(/C(=N/O)NCc2ccccc2)c(Oc2cccc(F)c2)n1 | 13%
Cc1ccccc1-c1nc(CNCc2ccccc2C(F)(F)F)co1 | 7%
c1coc(-c2nc(CN3CCN(Cc4ccc5c(c4)OCO5)CC3)co2)c1 | -2%
c1ccc(C(c2ccccc2)N2CCN(Cc3coc(-c4ccco4)n3)CC2)cc1 | 0%
COCCCNCc1coc(-c2ccccc2)n1 | 38%
N/C(=N\O)c1cccnc1Oc1ccc(Cl)cc1 | 59%
O/N=C(\NCc1ccccc1)c1cccnc1Oc1c(F)c(F)cc(F)c1F | 10%
CCC(CC)N/C(=N\O)c1cccnc1Oc1ccc(C)c2c1CCC2 | 99%
CC1C=CC(C)N1/C(=N\O)c1cccnc1Oc1ccc(Cl)cc1 (configuration not stated) | -7%
C[C@@H]1C(NCc2coc(-c3cccc(F)c3)n2)C[C@H]2C[C@@H]1C2(C)C (some centres not stated) | 90%
O/N=C(\NCc1cccs1)c1ccc(Oc2cccc3c2CCCC3)nc1 | 4%
O/N=C(\NC1CCCC1)c1cccnc1OCc1ccccc1 | 53%
Cc1ccc(CCNCc2coc(-c3cccc(F)c3)n2)cc1 | -9%
Cc1ccc(/C(=N/O)NCC(C)(C)C)c(Oc2cc(Cl)ccc2Cl)n1 | 100%
Cc1ccc(C(C)C)c(Oc2cc(/C(=N/O)Nc3ccc(C(C)C)cc3)ccn2)c1 | 21%
COC(=O)C1CCN(/C(=N\O)c2cccnc2OCC(F)(F)F)CC1 | 12%
COc1ccc(Oc2nc(C)ccc2/C(=N/O)NC2CCCC2)cc1 | 101%
FC(F)(F)c1cccc(CNCc2coc(-c3ccc(Cl)cc3Cl)n2)c1 | -2%
c1ccc(-c2nc(CN3CCC4CCCCC4C3)co2)cc1 (configuration not stated) | 37%
CCOc1ccc(-c2nc(CN(C)C3CCCCC3)co2)cc1 | 5%

Structure (SMILES) | % inhibition
COCCN(Cc1coc(-c2ccccc2Cl)n1)C(C)C | -24%
Cc1ccc(/C(=N/O)NCc2ccco2)c(Oc2ccc(F)cc2)n1 | 22%
CC1=NCCN1/C(=N\O)c1cccnc1Oc1cccc(C(F)(F)F)c1 | 2%
CCCN(CC)Cc1coc(-c2cccc(OCC)c2)n1 | 20%
Cc1ccc(-c2nc(Cn3nc(N)cc3C)co2)cc1 | 99%
CCC(NCc1coc(-c2ccc(OC)cc2)n1)c1ccccc1 (configuration not stated) | 12% and 8%
Cc1ccc(CN/C(=N\O)c2cccnc2Oc2cc(Cl)ccc2Cl)o1 | 100%
CCc1ccc(Oc2ncccc2/C(=N/O)NCCN(C)C)cc1 | 5%
CC(C)COc1ncccc1/C(=N/O)N1CCC2CCCCC2C1 (configuration not stated) | -17%
Brc1ccc(-c2nc(CNCc3cccnc3)co2)cc1 | -36%
CC(C)(C)CN/C(=N\O)c1cccnc1Oc1ccc(Cl)cc1 | 99%
CC1CCC(N/C(=N\O)c2ccc(Oc3ccc(-n4ccnc4)cc3)nc2)CC1 (configuration not stated) | 21%
COc1ccc(CN/C(=N\O)c2ccc(Oc3ccc(Cl)cc3)nc2)cc1 | 6%
CCOc1ccccc1CN/C(=N\O)c1ccc(C)nc1OCc1ccccc1F | 8%
CCOc1ccc(-c2nc(CN3CC(C)OC(C)C3)co2)cc1 (configuration not stated) | -8%
COc1ccc(Oc2ncccc2/C(=N/O)NCCSC)cc1 | 10%
CC1CC(C)CN(/C(=N\O)c2ccc(Oc3cccc4cccnc34)nc2)C1 (configuration not stated) | -24%
COc1ccccc1CN/C(=N\O)c1ccc(C)nc1Oc1ccc(F)c(Cl)c1 | 11%
Cc1ccc(Oc2cc(/C(=N/O)NCc3cccs3)ccn2)c2c1CCC2 | 3%
CC(CNCc1coc(-c2ccccc2Cl)n1)c1ccccc1 (configuration not stated) | -5%
Cc1ccc(-c2nc(Cn3cc(C)nc3C)co2)cc1 | 18%
Cc1cccc(-c2nc(CN(Cc3ccccn3)Cc3ccccn3)co2)c1 | 63%
CC(C)(C)CN/C(=N\O)c1ccc(Oc2ccc3oc4ccccc4c3c2)nc1 | 8%
CCOc1ccc(-c2nc(CNCC(C)(C)CN(C)C)co2)cc1 | 39%
Cc1cn(/C(=N\O)c2ccc(Oc3ccc(Cl)cc3)nc2)cn1 | 5%
